In the supplement of paper PMC10849652:
Targets with a hit are over-represented here; the source holds about 7,900 in all. About 0.6% of all pairs of compound and target were hits.

compound: CCN(CC)Cc1ccc2cc(COC(=O)Nc3ccc(C(=O)NO)cc3)ccc2c1 [givinostat]; assay: log2 fold change, soluble protein after heating vs DMSO (PISA); higher = thermal stabilisation; K562 cells, 10 uM, 30 min; active = over 0.2 and 3.5 SD of the protein, either way, in both replicates (recomputed)
Procedure, shortened: (§1)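 Thermal stability values are relative to control samples and come from duplicates. They are expressed as log2 fold changes. For measurement, K562 cells (2×10^6 cells/mL) received 10 μM compound for 30 min, and aliquots were heated for 3 min over 48°C-58°C, pooled, and extracted at 4°C in PBS with 0.5% NP-40. Soluble protein, the supernatant after 21,000xg for 90 min, was quantified by TMTpro 16plex LC-MS/MS with equalised channel sums.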

UniProt P61960, sequence (P61960 whole entry, looked up): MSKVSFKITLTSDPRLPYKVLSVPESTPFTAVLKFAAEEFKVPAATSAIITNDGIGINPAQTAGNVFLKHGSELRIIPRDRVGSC
UniProt Q86UV5, sequence (Q86UV5 whole entry, looked up): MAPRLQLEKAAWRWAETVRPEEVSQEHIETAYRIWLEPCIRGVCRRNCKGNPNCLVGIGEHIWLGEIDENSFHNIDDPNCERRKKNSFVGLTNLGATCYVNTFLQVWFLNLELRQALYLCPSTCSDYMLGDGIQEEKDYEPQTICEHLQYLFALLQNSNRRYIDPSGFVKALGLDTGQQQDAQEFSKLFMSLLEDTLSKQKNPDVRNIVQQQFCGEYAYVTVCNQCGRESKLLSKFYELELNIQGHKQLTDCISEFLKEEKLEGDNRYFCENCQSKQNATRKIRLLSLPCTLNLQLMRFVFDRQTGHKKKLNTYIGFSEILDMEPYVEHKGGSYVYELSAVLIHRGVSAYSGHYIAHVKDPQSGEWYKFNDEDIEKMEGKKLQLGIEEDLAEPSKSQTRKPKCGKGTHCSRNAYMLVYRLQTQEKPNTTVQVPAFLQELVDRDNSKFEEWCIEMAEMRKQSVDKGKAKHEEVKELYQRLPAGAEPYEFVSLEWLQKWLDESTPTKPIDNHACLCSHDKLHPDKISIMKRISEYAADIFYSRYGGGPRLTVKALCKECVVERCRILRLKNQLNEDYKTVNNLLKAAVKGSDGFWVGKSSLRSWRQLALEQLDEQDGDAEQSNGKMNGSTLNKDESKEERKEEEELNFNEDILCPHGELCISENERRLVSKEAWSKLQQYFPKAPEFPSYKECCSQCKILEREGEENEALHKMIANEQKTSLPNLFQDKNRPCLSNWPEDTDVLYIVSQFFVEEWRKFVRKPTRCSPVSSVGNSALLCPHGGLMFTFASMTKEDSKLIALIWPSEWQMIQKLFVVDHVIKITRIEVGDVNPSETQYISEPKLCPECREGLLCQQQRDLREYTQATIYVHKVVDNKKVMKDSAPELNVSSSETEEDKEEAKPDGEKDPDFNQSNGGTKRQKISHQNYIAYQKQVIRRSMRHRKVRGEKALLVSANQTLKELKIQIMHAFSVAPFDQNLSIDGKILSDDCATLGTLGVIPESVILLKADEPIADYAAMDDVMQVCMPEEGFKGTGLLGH
UniProt P36406, sequence (P36406 whole entry, looked up): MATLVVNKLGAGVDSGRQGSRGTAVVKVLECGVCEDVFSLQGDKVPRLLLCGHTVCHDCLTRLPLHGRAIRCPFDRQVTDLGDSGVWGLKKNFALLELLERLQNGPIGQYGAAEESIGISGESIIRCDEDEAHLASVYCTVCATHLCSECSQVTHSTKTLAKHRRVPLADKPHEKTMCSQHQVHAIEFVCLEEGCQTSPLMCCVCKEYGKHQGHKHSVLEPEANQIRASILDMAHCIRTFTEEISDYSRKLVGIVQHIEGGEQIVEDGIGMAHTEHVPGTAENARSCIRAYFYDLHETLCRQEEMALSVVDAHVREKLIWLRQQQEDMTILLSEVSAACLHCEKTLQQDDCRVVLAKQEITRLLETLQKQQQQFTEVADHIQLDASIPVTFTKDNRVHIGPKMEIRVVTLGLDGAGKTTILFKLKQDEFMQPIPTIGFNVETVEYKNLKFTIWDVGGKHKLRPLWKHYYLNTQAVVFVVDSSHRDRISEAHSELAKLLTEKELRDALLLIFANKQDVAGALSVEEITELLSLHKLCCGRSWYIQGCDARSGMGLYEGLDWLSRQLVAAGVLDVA
UniProt Q9HCN3, sequence (Q9HCN3 whole entry, looked up): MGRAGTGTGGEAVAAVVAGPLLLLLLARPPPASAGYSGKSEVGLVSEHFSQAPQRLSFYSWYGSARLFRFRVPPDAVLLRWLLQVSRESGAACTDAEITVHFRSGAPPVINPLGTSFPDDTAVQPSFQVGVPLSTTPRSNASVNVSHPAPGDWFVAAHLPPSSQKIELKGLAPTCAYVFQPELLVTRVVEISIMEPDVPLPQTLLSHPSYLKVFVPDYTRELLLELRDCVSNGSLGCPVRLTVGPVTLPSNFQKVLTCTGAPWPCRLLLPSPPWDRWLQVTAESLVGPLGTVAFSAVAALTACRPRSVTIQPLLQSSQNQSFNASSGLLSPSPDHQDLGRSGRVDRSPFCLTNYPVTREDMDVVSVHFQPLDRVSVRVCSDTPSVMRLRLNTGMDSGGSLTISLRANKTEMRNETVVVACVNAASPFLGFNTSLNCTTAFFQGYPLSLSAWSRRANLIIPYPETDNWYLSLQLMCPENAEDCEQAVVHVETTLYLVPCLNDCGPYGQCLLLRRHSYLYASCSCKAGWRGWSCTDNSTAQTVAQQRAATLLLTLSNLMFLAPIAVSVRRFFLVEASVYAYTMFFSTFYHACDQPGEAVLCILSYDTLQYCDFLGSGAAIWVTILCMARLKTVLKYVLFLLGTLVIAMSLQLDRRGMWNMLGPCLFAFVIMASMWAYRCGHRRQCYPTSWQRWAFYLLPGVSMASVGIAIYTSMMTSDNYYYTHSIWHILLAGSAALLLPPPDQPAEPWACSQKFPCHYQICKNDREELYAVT
UniProt Q16881, sequence (Q16881 whole entry, looked up): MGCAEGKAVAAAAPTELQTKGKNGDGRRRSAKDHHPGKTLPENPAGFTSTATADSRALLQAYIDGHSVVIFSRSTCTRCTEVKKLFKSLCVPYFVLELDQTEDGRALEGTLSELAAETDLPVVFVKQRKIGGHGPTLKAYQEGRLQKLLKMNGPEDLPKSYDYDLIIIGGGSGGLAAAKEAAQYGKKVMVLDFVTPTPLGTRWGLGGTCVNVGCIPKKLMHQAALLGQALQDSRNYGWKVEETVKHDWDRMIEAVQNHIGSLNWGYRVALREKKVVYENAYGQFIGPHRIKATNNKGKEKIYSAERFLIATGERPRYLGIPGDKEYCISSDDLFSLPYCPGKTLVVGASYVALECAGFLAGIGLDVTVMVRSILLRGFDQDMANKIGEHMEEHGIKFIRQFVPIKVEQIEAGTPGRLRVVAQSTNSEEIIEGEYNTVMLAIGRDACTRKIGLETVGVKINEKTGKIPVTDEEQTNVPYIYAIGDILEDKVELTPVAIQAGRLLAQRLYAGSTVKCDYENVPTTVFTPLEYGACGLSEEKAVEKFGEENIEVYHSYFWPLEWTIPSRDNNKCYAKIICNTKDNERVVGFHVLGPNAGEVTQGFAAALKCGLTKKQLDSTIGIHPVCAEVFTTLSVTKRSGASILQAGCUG
UniProt P98170, sequence (P98170 whole entry, looked up): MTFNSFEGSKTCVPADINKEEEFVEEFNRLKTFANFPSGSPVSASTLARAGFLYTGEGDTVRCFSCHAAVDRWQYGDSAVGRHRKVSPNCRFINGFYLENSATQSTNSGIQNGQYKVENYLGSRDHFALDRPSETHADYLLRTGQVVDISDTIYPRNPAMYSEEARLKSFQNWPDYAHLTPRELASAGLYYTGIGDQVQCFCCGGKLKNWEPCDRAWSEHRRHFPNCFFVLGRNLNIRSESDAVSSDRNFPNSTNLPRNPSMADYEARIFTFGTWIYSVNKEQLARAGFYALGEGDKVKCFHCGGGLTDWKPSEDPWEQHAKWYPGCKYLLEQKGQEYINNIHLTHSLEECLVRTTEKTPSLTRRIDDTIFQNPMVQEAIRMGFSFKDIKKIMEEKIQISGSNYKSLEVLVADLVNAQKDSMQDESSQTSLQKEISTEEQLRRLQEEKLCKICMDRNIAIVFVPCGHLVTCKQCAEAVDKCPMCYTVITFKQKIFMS
UniProt Q502W6, sequence (Q502W6 whole entry, looked up): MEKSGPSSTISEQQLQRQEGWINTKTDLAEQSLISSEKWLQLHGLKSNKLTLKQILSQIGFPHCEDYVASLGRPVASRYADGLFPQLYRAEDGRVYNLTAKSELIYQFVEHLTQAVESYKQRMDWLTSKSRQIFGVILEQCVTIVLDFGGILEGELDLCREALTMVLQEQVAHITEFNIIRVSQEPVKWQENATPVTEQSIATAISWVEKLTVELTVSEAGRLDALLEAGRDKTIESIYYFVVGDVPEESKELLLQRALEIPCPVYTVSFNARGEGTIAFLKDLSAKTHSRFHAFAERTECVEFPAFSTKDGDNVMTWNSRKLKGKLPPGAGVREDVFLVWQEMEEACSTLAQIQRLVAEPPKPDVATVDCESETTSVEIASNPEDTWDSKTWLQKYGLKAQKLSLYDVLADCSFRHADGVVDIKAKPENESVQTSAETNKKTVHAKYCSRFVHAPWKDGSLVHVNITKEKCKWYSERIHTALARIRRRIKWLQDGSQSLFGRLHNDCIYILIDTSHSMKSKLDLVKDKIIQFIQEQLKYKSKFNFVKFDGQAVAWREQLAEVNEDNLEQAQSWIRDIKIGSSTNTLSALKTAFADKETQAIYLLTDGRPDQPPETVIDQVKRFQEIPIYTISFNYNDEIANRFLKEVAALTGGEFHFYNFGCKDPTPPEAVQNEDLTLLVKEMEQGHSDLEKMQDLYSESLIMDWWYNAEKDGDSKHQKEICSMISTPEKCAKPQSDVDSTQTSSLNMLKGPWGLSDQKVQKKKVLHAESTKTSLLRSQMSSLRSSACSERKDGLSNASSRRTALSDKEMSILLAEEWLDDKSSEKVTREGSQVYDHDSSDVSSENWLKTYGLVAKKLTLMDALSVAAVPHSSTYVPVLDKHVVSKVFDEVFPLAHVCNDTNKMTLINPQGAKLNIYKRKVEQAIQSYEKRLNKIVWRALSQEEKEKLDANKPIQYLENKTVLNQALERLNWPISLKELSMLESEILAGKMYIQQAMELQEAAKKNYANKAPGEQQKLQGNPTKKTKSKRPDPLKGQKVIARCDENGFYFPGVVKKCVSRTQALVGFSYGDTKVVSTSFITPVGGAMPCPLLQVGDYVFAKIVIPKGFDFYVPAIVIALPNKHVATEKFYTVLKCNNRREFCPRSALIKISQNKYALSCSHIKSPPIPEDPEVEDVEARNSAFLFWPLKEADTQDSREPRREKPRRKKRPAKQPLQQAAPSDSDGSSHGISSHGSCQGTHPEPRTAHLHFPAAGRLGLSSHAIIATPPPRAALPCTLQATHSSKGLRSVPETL
UniProt P51668, sequence (P51668 whole entry, looked up): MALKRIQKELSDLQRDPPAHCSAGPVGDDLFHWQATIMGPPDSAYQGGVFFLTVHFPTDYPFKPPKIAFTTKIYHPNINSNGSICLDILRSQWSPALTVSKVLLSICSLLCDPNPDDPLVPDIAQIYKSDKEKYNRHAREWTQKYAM

log2 fold change, inactive:
TVP23C (UniProt Q96ET8) 0.043
UBAP2L (UniProt F8W726) -0.067
TMEM104 (UniProt Q8NE00) -0.012
TMEM268 isoform 3 (UniProt Q5VZI3) 0.11
TMEM164 (UniProt Q5U3C3) -0.038
USP48 (UniProt Q86UV5) 0.237
XRCC1 (UniProt P18887) 0.01
UTP20 (UniProt O75691) 0.463
UBE2J2 isoform 3 (UniProt Q8N2K1) 0.009
VDAC1 (UniProt C9JI87) -0.052
TMEM8A (UniProt Q9HCN3) 0.014
TRIM5 (UniProt Q9C035) 0.119
XIAP (UniProt P98170) 0.019
UFM1 isoform 2 (UniProt P61960) -0.146
TRIM23 (UniProt P36406) 0.027
VWA3B isoform 6 (UniProt Q502W6) 0.011
WDR46, A0A0G2JJL1 0.15
TXNRD1 isoform 7 (UniProt Q16881) 0.403
TRPT1 isoform 4 (UniProt Q86TN4) 0.179
WARS1 (UniProt G3V277) 0.141
TOM1L2 (UniProt Q6ZVM7) 0.025
U2AF1L5 (UniProt P0DN76) 0.563
TOM1 (UniProt O60784) -0.09
UBE2D1 (UniProt P51668) -0.035
TMEM219 (UniProt Q86XT9) -0.029
TMEM106B (UniProt Q9NUM4) 0.052

compound: CCN(CCCOc1ccc2c(Nc3cc(CC(=O)Nc4cccc(F)c4)[nH]n3)ncnc2c1)CCOP(=O)(O)O [barasertib]; assay: as above
Procedure, shortened: as §1

log2 fold change, inactive:
TTC26 -0.139
WARS1 (UniProt G3V227) 0.004
WDR4 isoform 3 (UniProt P57081) 0.08
UBAP2L (UniProt F8W726) -0.058
TMEM268 isoform 3 (UniProt Q5VZI3) -0.461
TMEM164 (UniProt Q5U3C3) -0.095
USP48 (UniProt Q86UV5) 0.252
WARS1 (UniProt G3V3P2) -0.255
UBE2J2 isoform 3 (UniProt Q8N2K1) 0.006
VDAC1 (UniProt C9JI87) 0.071
TMEM8A (UniProt Q9HCN3) -0.189
XIAP (UniProt P98170) 0
UFM1 isoform 2 (UniProt P61960) 0.053
TRIM23 (UniProt P36406) 0.021
VWA3B isoform 6 (UniProt Q502W6) 0.057
WDR46, A0A0G2JJL1 -0.248
TXNRD1 isoform 7 (UniProt Q16881) 0.041
WDR75 (UniProt Q8IWA0) 0.025
TRIQK (UniProt Q629K1) -0.041
WARS1 (UniProt G3V277) 0.073
U2AF1L5 (UniProt P0DN76) -0.127
TOM1 (UniProt O60784) -0.039
TMEM184C (UniProt Q9NVA4) 0.055
WARS1 (UniProt G3V5U1) -0.007
TUBA4A (UniProt C9JJQ8) 0.136
UBE2D1 (UniProt P51668) 0.047
TMEM219 (UniProt Q86XT9) -0.187
TMEM106B (UniProt Q9NUM4) -0.039

compound: CC[C@@H]1C(=O)N(C)c2cnc(Nc3ccc(C(=O)NC4CCN(C)CC4)cc3OC)nc2N1C1CCCC1; assay: as above
Procedure, shortened: as §1

log2 fold change, inactive:
TVP23C (UniProt Q96ET8) 0.097
UBAP2L (UniProt F8W726) 0.077
TMEM104 (UniProt Q8NE00) -0.019
TMEM268 isoform 3 (UniProt Q5VZI3) -0.088
TMEM164 (UniProt Q5U3C3) -0.01
USP48 (UniProt Q86UV5) -0.159
UBE2J2 isoform 3 (UniProt Q8N2K1) -0.07
VDAC1 (UniProt C9JI87) 0.097
TMEM8A (UniProt Q9HCN3) -0.11
XIAP (UniProt P98170) -0.135
UFM1 isoform 2 (UniProt P61960) 0.116
TRIM23 (UniProt P36406) 0.013
VWA3B isoform 6 (UniProt Q502W6) -0.038
WDR46, A0A0G2JJL1 0.388
TXNRD1 isoform 7 (UniProt Q16881) 0.054
TRPT1 isoform 4 (UniProt Q86TN4) 0.084
U2AF1L5 (UniProt P0DN76) -0.289
TMEM184C (UniProt Q9NVA4) -0.03
WARS1 (UniProt G3V5U1) -0.03
TUBA4A (UniProt C9JJQ8) -0.115
UBE2D1 (UniProt P51668) -0.123
TMEM106B (UniProt Q9NUM4) 0.025
